Structures can show the parent of a compound that is named as a salt. Unmarked numbers belong to inactive results.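 How the source made its calls: active = AUC significantly below DMSO controls by Student t-fit with adjusted P under 0.01; inactive = not significantly reduced.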
Tested on: Haemophilus parainfluenzae
Test: growth AUC normalised to DMSO control (fraction of control); higher = less growth inhibition, active = hit call of the paper
Details: 20 µM
How it was run: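 Three biological replicates were carried out, with OD578 read hourly for 24 h. Before inoculation at a starting OD578 of 0.01, pathogens were passaged anaerobically twice; plates were pre-reduced mGAM containing 20 μM compound and 1% DMSO, sealed with breathable membranes, and the Haemophilus parainfluenzae medium carried added hemin and NAD. Area under each growth curve was calculated by the trapezoidal rule up to the exponential-to-stationary transition and normalised to DMSO controls on the same plate.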

Row | SMILES | growth AUC normalised to DMSO control
1 | O=[N+]([O-])O[C@@H]1CO[C@H]2[C@@H]1OC[C@@H]2O [Isosorbide mononitrate] | 1.05
2 | COc1ccc2c(c1)[C@]13CCCC[C@@H]1[C@H](C2)N(C)CC3 [Dextromethorphan hydrobromide monohydrate] | 1.02
3 | COc1ccc(Cc2nccc3cc(OC)c(OC)cc23)cc1OC [Papaverine hydrochloride] | 0.976
4 | CN[C@@H]1C[C@@H](c2ccc(Cl)c(Cl)c2)c2ccccc21 [Indatraline hydrochloride] | 1.04
5 | CC(C)C[C@H]1C(=O)N2CCC[C@H]2[C@]2(O)O[C@](NC(=O)[C@@H]3C=C4c5cccc6[nH]c(Br)c(c56)C[C@H]4N(C)C3)(C(C)C)C(=O)N12 [Bromocryptine mesylate] | 1
6 | C=CCN1CC[C@]23c4c5ccc(O)c4O[C@H]2C(=O)CC[C@@]3(O)[C@H]1C5 [Naloxone hydrochloride] | 1.01
7 | C=C1C[C@@H]2[C@H](CC[C@]3(C)C(=O)CC[C@@H]23)[C@@]2(C)C=CC(=O)C=C12 [Exemestane] | 0.967
8 | CCC(=O)O[C@H]1CC[C@H]2[C@@H]3CCC4=CC(=O)CC[C@]4(C)[C@H]3CC[C@]12C [Testosterone propionate] | 1.06
9 | CC(N)C(O)c1ccccc1 (configuration not stated) [Phenylpropanolamine hydrochloride] | 1.07
10 | C[C@]12COC(=O)C[C@@H]1CC[C@@H]1[C@@H]2CC[C@@]2(C)[C@H]1CC[C@]2(C)O [Oxandrolone] | 0.995
11 | C[C@]12CCC(=O)C=C1CC[C@@H]1[C@@H]2C(=O)C[C@]2(C)C(=O)CC[C@@H]12 [Adrenosterone] | 1.01
12 | CCN(C)C(=O)Oc1cccc([C@H](C)N(C)C)c1 [Rivastigmine] | 1.13
